# How the values were obtained:
# Assay in all cases: DAPPL (digital affinity profiling via proximity ligation, sequencing); 10 mM Tris-HCl pH 7.5, 50 mM NaCl, 1 mM DTT, 4% glycerol, room temperature, 30 min; GST-TFs on glutathione beads, 16-mer random dsDNA library, 0.1% formaldehyde crosslink after washing; high values mean tight binding
# [1] = biological target: T1, FEV (Homo sapiens, UniProt Q99581 1-238); conditions: protein: recombinant; tags: N-terminal GST; dsDNA, one strand shown
# T1 sequence: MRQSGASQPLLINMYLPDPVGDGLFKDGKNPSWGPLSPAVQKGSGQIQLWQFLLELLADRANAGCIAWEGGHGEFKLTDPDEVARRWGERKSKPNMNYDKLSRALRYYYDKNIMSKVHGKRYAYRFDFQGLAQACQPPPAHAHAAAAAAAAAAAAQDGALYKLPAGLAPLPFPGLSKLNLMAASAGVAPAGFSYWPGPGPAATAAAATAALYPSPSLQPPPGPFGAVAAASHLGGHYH
# In short: (§1)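 GST fusions of human transcription factors were expressed in yeast and captured with glutathione beads. Once given DNA barcodes and pooled alongside a tag-only sample, they were incubated for 30 min at room temperature with 200 nmole of a random double-stranded 16-mer DNA library in Tris/NaCl/DTT/glycerol buffer, then washed, crosslinked (0.1% formaldehyde), proximity-ligated, PCR-amplified and sequenced on an Illumina NextSeq500. The binding signal of each hexamer is its read frequency for a factor divided by its frequency for the tag-only sample.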
# [2] = biological target: ETV5 (Homo sapiens, UniProt P41161 1-510); conditions: protein: recombinant; tags: N-terminal GST; dsDNA, one strand shown
# ETV5, sequence (P41161 whole entry): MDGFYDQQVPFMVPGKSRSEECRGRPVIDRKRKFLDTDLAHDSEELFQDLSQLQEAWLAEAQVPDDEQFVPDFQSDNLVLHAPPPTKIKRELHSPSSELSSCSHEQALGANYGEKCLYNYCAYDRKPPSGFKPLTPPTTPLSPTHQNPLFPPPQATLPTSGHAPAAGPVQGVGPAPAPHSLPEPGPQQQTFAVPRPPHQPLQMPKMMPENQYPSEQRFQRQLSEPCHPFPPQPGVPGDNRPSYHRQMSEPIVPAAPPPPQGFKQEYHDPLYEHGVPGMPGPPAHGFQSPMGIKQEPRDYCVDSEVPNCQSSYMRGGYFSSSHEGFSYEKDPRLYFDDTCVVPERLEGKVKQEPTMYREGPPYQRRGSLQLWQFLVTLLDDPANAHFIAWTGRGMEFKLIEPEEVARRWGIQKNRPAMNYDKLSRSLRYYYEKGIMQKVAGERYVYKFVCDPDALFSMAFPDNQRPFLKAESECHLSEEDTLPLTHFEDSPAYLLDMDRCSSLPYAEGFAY
# In short: as §1
# [3] = biological target: HSF1 (Homo sapiens, UniProt Q00613 1-529); conditions: protein: recombinant; tags: N-terminal GST; chain copies: 3; dsDNA, one strand shown
# HSF1, sequence (Q00613 whole entry): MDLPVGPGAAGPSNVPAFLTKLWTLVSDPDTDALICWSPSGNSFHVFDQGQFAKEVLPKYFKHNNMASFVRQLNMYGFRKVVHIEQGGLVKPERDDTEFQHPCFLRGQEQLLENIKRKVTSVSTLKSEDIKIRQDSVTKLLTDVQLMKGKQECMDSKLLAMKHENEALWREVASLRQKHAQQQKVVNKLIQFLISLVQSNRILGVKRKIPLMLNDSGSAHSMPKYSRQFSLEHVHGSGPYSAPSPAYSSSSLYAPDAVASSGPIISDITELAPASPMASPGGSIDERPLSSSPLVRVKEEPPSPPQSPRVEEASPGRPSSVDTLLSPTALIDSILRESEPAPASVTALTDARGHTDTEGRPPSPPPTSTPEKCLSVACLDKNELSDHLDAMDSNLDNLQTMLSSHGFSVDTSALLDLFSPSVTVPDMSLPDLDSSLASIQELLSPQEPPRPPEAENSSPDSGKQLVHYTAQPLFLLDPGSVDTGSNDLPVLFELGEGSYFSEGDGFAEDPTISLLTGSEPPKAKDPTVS
# In short: as §1
# [4] = biological target: T2, SPIC (Homo sapiens, UniProt Q8N5J4 1-248); conditions: protein: recombinant; tags: N-terminal GST; dsDNA, one strand shown
# T2 sequence: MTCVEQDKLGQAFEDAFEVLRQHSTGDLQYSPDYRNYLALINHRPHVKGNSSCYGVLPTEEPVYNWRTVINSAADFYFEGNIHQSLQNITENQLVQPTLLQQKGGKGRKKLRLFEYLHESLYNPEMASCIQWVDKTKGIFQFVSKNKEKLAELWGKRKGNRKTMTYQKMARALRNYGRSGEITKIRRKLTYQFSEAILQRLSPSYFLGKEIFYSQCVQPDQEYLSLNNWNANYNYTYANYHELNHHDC
# In short: as §1
# [5] = biological target: ELF4 (Homo sapiens, UniProt Q99607 1-663); conditions: protein: recombinant; tags: N-terminal GST; dsDNA, one strand shown
# ELF4, sequence (Q99607 whole entry): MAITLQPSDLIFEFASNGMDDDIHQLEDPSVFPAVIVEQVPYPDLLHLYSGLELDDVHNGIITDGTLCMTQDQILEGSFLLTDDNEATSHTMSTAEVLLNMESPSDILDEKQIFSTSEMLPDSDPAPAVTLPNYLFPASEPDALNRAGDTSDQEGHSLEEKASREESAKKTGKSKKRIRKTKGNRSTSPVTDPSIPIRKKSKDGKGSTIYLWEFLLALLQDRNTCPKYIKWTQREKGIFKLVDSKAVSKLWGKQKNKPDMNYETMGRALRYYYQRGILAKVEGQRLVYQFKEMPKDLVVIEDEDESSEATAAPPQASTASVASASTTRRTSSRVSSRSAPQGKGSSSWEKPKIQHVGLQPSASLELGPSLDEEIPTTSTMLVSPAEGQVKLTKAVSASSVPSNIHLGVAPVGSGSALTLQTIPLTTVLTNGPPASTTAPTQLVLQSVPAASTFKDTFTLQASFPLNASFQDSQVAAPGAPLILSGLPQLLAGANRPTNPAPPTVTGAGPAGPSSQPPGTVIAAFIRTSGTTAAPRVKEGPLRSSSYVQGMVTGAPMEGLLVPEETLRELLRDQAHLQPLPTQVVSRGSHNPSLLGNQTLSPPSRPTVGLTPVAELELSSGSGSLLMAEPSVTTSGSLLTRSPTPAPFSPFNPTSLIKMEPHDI
# In short: as §1
# [6] = biological target: T3, ELK4 (Homo sapiens, UniProt P28324-2 1-405); conditions: protein: recombinant; tags: N-terminal GST; dsDNA, one strand shown
# T3 sequence: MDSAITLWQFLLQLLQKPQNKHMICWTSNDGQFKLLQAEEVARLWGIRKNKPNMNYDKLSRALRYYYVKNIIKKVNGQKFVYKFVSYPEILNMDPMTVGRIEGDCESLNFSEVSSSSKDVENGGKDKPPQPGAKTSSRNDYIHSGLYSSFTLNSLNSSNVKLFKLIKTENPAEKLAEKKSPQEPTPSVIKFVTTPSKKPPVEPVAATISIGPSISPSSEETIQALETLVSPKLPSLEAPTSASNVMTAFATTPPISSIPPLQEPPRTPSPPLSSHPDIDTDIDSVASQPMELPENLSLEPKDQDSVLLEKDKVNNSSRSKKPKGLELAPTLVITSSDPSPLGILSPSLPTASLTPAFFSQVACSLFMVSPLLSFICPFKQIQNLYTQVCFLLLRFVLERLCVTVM
# In short: as §1
# [7] = biological target: T4, ETV2 (Homo sapiens, UniProt O00321 1-342); conditions: protein: recombinant; tags: N-terminal GST; dsDNA, one strand shown
# T4 sequence: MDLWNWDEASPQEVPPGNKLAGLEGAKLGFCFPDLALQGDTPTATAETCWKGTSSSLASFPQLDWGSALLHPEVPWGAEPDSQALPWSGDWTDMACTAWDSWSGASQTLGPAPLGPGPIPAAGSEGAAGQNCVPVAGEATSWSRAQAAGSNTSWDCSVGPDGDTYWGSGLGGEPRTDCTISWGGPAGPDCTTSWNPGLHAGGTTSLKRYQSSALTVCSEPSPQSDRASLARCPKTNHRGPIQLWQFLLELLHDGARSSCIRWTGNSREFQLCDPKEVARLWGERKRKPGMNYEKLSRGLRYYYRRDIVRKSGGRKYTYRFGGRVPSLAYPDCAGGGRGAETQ
# In short: as §1
# [8] = biological target: T5, ELF3 (Homo sapiens, UniProt P78545 1-371); conditions: protein: recombinant; tags: N-terminal GST; dsDNA, one strand shown
# T5 sequence: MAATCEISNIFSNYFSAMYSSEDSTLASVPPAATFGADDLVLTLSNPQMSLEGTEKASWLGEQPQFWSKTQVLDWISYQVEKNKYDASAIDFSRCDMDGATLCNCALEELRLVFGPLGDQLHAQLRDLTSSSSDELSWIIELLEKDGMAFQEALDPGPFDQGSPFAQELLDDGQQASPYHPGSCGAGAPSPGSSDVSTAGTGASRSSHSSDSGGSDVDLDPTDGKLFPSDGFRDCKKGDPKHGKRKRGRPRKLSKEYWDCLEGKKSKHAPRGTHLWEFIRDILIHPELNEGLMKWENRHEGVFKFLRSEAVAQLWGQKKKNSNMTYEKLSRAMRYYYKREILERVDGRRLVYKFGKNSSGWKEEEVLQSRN
# In short: as §1
# [9] = biological target: CRX (Homo sapiens, UniProt O43186 1-299); conditions: protein: recombinant; tags: N-terminal GST; dsDNA, one strand shown
# CRX, sequence (O43186 whole entry): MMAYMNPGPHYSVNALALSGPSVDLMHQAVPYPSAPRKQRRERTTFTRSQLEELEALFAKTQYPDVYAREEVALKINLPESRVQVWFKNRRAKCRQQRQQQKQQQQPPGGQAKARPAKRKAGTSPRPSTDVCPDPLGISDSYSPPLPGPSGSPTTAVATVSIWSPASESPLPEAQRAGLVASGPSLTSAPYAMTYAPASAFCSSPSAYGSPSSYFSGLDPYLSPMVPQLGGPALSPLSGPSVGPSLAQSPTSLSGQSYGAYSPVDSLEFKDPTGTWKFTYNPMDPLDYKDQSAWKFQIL
# In short: as §1
# [10] = biological target: ETV1 (Homo sapiens, UniProt P50549 1-477); conditions: protein: recombinant; tags: N-terminal GST; dsDNA, one strand shown
# ETV1, sequence (P50549 whole entry): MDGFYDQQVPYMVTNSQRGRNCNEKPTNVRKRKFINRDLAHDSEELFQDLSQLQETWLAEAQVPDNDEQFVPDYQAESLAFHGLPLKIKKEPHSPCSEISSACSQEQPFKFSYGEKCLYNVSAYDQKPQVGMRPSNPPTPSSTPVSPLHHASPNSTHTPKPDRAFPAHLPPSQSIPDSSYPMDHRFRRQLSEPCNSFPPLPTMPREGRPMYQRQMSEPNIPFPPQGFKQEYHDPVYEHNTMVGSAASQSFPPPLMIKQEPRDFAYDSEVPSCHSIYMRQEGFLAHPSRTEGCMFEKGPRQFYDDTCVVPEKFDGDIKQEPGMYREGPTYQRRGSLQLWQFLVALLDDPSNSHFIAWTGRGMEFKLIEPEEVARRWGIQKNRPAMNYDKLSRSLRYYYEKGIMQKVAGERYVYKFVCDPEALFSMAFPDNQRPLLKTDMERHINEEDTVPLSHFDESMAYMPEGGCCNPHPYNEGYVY
# In short: as §1
sequence,measurement,setting,value
TGTTTA,binding signal,[1],"1.12 fold enrichment (6-mer frequency, TF over GST control)"
same,binding signal,[2],"1.19 fold enrichment (6-mer frequency, TF over GST control)"
same,binding signal,[3],"1.12 fold enrichment (6-mer frequency, TF over GST control)"
same,binding signal,[4],"1.05 fold enrichment (6-mer frequency, TF over GST control)"
same,binding signal,[5],"1.11 fold enrichment (6-mer frequency, TF over GST control)"
same,binding signal,[6],"1.25 fold enrichment (6-mer frequency, TF over GST control)"
same,binding signal,[7],"1.04 fold enrichment (6-mer frequency, TF over GST control)"
same,binding signal,[8],"1.22 fold enrichment (6-mer frequency, TF over GST control)"
same,binding signal,[9],"1.25 fold enrichment (6-mer frequency, TF over GST control)"
same,binding signal,[10],"1.09 fold enrichment (6-mer frequency, TF over GST control)"
